Columns and labels:
Experiment in all cases: log2 ratio of Biotin-Ahx-Ub-VS probe labelling (fragment/DMSO); higher = less target engagement (more negative = stronger competition), active = hit call of the paper (q ≤ 0.05, log2 ratio ≤ -1)
Details in all cases: compound concentration: 200 uM; treatment time: 3 h
ALG13 = biological target: T1, ALG13 (UniProt Q9NP73)
T1 sequence (whole entry): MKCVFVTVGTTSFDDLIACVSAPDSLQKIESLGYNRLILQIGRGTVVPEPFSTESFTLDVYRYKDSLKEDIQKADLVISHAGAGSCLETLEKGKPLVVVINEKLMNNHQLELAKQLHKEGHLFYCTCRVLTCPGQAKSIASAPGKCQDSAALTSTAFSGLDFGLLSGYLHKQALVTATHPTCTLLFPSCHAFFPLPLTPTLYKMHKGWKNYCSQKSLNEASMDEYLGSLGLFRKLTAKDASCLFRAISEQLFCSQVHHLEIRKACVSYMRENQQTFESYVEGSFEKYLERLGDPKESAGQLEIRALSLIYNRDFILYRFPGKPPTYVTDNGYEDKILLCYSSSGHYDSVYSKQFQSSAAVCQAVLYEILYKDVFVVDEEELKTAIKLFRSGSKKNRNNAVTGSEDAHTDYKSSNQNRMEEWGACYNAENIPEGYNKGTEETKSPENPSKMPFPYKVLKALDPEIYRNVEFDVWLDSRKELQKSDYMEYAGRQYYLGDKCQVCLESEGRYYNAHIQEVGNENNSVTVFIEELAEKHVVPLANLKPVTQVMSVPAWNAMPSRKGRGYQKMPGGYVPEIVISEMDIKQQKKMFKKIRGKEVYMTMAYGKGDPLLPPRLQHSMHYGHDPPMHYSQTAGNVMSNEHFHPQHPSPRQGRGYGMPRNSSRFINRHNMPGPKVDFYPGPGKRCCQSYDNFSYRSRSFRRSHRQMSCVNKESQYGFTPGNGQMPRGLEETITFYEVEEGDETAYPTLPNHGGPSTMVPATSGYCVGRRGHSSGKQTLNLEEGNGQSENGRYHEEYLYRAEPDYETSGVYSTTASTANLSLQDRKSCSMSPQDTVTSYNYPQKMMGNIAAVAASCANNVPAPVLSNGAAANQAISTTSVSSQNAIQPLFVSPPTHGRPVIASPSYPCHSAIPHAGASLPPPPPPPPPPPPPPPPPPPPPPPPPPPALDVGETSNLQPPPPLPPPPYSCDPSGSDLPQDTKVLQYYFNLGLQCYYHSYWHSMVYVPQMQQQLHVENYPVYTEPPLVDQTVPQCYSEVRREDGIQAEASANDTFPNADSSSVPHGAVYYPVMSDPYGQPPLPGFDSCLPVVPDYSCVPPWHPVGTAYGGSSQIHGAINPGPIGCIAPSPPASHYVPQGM
Procedure, shortened: (§1)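 HEK293T lysate (495 µg per sample, in Tris/CHAPS/IGEPAL buffer with protease inhibitors) was treated in triplicate with fragment at 200 µM or with DMSO for 3 h. It was then treated with Biotin-Ahx-Ub-VS (0.5 µM final) for 1 h. Labelled DUBs were NeutrAvidin-enriched, digested with LysC and trypsin, and run by diaPASEF LC-MS/MS. Spectronaut label-free quantities were global-median-normalised. Values are average log2 ratios fragment/DMSO by unpaired t-test, using proteins with ≥2 unique peptides.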

ATXN3 = ATXN3 (UniProt P54252)
Sequence of ATXN3 (P54252 whole entry): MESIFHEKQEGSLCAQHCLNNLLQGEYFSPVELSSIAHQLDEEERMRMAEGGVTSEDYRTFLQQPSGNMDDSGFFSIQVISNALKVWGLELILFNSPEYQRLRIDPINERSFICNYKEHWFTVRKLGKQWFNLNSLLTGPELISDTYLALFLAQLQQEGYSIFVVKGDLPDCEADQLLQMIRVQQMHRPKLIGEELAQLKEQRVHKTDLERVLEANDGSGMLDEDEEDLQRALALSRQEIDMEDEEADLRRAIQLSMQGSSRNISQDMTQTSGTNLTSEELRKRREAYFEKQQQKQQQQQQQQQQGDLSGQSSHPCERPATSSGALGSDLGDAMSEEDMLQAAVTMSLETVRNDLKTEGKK
Procedure, shortened: as §1

BAP1 = biological target: T2, BAP1 (UniProt Q92560)
T2 sequence (whole entry): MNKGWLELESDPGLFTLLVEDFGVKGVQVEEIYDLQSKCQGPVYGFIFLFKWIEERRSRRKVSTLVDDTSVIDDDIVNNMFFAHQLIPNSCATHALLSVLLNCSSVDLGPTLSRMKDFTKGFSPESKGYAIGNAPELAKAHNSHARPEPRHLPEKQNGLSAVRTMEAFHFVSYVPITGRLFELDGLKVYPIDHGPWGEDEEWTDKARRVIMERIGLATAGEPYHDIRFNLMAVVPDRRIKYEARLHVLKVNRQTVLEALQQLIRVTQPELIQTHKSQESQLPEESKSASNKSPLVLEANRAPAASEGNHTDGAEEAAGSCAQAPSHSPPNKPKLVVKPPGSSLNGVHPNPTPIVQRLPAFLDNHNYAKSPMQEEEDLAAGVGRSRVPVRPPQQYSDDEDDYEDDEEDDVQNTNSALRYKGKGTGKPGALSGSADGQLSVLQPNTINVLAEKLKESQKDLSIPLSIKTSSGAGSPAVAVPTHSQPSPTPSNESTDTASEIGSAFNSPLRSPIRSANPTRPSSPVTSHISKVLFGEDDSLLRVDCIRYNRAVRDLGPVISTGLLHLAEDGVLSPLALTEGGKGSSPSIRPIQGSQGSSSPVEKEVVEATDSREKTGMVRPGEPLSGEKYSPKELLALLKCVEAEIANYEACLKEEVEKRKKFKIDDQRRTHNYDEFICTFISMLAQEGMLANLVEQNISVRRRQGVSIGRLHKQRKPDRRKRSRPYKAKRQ
Procedure, shortened: as §1

EIF3F = EIF3F (UniProt O00303)
Sequence of EIF3F (O00303 whole entry): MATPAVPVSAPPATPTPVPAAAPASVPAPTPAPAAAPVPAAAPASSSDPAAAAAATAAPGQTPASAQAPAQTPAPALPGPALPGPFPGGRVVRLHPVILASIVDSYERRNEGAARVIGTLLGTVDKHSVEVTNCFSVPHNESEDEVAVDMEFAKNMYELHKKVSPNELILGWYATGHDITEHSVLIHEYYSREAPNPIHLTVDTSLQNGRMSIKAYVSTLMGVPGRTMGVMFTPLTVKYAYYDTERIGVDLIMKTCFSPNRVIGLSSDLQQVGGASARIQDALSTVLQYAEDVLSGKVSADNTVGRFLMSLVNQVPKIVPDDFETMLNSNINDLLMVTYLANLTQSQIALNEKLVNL
Procedure, shortened: as §1

EIF3H = EIF3H (UniProt O15372)
Sequence of EIF3H (O15372 whole entry): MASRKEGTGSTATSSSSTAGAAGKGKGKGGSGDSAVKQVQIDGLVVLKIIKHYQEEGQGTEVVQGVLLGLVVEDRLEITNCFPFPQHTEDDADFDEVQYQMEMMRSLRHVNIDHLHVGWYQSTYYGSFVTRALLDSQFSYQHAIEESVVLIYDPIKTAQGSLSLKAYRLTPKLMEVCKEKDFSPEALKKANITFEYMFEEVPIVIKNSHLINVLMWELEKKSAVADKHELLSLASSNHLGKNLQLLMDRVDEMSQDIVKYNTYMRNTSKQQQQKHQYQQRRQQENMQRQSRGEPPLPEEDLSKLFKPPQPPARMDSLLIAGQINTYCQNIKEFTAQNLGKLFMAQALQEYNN
Procedure, shortened: as §1

FAM105A = biological target: T3, FAM105A (UniProt Q9NUU6)
T3 sequence (whole entry): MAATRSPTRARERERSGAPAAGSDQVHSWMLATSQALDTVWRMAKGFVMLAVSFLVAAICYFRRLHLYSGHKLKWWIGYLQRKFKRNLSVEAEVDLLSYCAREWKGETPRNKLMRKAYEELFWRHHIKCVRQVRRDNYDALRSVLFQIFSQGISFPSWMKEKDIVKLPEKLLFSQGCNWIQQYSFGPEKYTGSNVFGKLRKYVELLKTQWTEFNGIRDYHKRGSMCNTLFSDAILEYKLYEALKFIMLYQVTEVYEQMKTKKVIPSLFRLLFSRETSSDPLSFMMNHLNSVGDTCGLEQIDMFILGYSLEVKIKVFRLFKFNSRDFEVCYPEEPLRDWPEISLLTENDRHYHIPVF
Procedure, shortened: as §1

OTUB1 = OTUB1 (UniProt Q96FW1)
Sequence of OTUB1 (Q96FW1 whole entry): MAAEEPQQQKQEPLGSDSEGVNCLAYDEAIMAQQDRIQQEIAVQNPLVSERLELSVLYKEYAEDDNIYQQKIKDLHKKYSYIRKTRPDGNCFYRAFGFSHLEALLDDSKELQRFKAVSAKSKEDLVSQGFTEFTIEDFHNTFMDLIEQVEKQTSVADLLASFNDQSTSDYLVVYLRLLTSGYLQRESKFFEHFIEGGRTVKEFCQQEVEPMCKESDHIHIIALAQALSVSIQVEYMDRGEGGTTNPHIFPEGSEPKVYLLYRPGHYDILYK
Procedure, shortened: as §1

OTUD4 = biological target: T4, OTUD4 (UniProt Q01804)
T4 sequence (whole entry): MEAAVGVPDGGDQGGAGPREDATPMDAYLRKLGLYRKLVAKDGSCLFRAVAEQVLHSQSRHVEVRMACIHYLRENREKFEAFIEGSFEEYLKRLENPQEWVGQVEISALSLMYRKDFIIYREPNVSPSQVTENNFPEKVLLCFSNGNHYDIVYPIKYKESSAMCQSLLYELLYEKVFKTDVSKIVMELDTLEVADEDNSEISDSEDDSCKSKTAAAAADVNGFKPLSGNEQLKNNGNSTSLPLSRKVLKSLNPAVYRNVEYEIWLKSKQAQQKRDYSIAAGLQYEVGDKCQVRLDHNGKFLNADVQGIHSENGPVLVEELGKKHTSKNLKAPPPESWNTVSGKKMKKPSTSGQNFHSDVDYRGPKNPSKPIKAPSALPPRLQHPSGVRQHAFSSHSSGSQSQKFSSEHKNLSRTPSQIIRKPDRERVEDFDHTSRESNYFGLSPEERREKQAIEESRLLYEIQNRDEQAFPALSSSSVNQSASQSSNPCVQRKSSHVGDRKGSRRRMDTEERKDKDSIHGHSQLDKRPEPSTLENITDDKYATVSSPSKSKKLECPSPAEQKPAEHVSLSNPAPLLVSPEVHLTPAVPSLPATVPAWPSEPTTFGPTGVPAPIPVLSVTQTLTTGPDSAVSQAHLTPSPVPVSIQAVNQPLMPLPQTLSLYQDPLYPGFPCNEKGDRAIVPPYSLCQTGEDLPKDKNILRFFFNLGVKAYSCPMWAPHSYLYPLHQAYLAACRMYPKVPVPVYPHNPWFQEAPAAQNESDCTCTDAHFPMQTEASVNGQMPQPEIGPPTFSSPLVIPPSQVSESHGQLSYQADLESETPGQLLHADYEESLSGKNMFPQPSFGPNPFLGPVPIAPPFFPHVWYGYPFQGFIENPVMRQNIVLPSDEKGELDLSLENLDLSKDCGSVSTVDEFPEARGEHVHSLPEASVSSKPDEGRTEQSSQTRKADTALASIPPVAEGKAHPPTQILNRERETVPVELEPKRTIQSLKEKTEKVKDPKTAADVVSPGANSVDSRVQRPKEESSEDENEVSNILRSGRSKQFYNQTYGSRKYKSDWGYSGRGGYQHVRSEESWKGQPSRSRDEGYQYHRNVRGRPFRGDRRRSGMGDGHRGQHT
Procedure, shortened: as §1

OTUD5 = biological target: T5, OTUD5 (UniProt Q96G74)
T5 sequence (whole entry): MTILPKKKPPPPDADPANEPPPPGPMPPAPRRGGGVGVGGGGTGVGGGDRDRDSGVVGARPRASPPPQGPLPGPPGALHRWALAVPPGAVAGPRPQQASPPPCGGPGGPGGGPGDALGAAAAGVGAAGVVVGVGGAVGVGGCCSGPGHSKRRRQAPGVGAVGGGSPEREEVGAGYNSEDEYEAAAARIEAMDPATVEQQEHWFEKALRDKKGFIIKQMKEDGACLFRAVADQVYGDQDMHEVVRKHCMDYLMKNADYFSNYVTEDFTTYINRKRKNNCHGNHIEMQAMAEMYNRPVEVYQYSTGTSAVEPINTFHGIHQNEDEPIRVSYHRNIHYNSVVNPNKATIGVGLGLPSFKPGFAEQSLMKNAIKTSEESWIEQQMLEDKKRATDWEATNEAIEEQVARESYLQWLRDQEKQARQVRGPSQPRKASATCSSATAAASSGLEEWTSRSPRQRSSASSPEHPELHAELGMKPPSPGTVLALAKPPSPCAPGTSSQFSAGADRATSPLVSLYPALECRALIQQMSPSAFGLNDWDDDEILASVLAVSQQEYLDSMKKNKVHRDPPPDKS
Procedure, shortened: as §1

Measured: log2 ratio of Biotin-Ahx-Ub-VS probe labelling

COCC[C@@H](NC(=O)CCl)c1ccccc1
inactive: ALG13 -0.555 | ATXN3 -0.208 | EIF3F -0.137 | EIF3H -0.017 | FAM105A 0.268 | OTUB1 -0.131 | OTUD4 -0.138 | OTUD5 -0.197
active: BAP1 -1.89
